# Reference: the supplement of paper PMC10037445
# In all, about 2,900 compounds were measured (“NF-kB SEAP reporter activity, fold change vs agonist alone”: median about 0.99, highest 2% from about 2.6 on). For the sample, the highest values were picked, then their nearest neighbours and some compounds at random.
# What was measured:
# [1] = test system: RAW-Dual; experiment: NF-kB SEAP reporter activity, fold change vs agonist alone; cytotoxicity flag (confluency mask): not cytotoxic; higher = enhanced NF-kB activity
# Procedure, shortened: (§1)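 RAW-Dual macrophages (50,000 cells/well in DMEM, 384-well plates) received 50 nL of library stock by pin tool, then a PRR agonist 1 h later, and were kept at 37 °C, 5% CO2. After 20 hours, supernatant was read for IRF by QuantiLuc luminescence and for NF-κB by QuantiBlue absorbance at 620 nm. Reporter activity is fold change over agonist-alone wells. Cytotoxic wells had IncuCyte confluency below 70% of agonist controls in both mask sets.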
# [2] = test system: RAW-Dual; experiment: NF-kB SEAP reporter activity, fold change vs agonist alone; cytotoxicity flag (confluency mask): cytotoxic (confluency <70% of control); higher = enhanced NF-kB activity
# Procedure, shortened: as §1
# [3] = test system: RAW-Dual; experiment: NF-kB SEAP reporter activity, fold change vs agonist alone; higher = enhanced NF-kB activity; settings: library stock concentration (final ~1000-fold dilution): 10 mM
# Procedure, shortened: as §1
# [4] = agonist: ODN 1826 (TLR9) 0.5 ug/mL
# [5] = agonist: Pam2CSK4 (TLR2/6) 0.1 ug/mL
# [6] = agonist: Pam3CSK4 (TLR2/1) 0.1 ug/mL
# [7] = cytotoxicity flag (confluency mask): not cytotoxic, agonist: Imiquimod (TLR7) […]
# [8] = cytotoxicity flag (confluency mask): not cytotoxic, agonist: MPLA (TLR4) […]
# [9] = cytotoxicity flag (confluency mask): cytotoxic (confluency <70% of control), agonist: Imiquimod (TLR7) […]
# [10] = cytotoxicity flag (confluency mask): cytotoxic (confluency <70% of control), agonist: MPLA (TLR4) […]
compound,measurement,setting,value
COc1cc(C(=O)O)ccc1NC(=O)C1NC(CC(C)(C)C)C(C#N)(c2ccc(Cl)cc2F)C1c1cccc(Cl)c1F (stereo not drawn) (library stock concentration (final ~1000-fold dilution): 10 mM),NF-kB SEAP reporter activity,[1]; agonist: LPS (TLR4) 0.1 ug/mL,0.272
same,NF-kB SEAP reporter activity,[1]; [4],0.436
same,NF-kB SEAP reporter activity,[1]; [5],0.145
same,NF-kB SEAP reporter activity,[1]; [6],0.285
CC(C)(C)CC1NC(C(=O)NC2CCC(O)CC2)C(c2cccc(Cl)c2F)C12C(=O)Nc1cc(Cl)ccc12 (stereo not drawn) (library stock concentration (final ~1000-fold dilution): 10 mM),NF-kB SEAP reporter activity,[2]; agonist: LPS (TLR4) 0.1 ug/mL,3.05
same,NF-kB SEAP reporter activity,[2]; [4],2.82
same,NF-kB SEAP reporter activity,[2]; [5],0.884
same,NF-kB SEAP reporter activity,[2]; [6],1.21
COc1cc(C(=O)O)ccc1NC(=O)C1NC(CC(C)(C)C)C(C#N)(c2ccc(Cl)cc2F)C1c1cccc(Cl)c1F (stereo not drawn),NF-kB SEAP reporter activity,[3]; [7],0.74
same,NF-kB SEAP reporter activity,[3]; [8],0.697
CC(C)(C)CC1NC(C(=O)NC2CCC(O)CC2)C(c2cccc(Cl)c2F)C12C(=O)Nc1cc(Cl)ccc12 (stereo not drawn),NF-kB SEAP reporter activity,[3]; [9],1.55
same,NF-kB SEAP reporter activity,[3]; [10],2.25
CC(=O)OC1(C(C)=O)CCC2C3C=C(Cl)C4=CC(=O)C5CC5C4(C)C3CCC21C (stereo not drawn),NF-kB SEAP reporter activity,[3]; [7],1.26
same,NF-kB SEAP reporter activity,[3]; [8],1.21
CC(=O)OC1(C(C)=O)CCC2C3C=C(Cl)C4=CC(=O)C5CC5C4(C)C3CCC21C (stereo not drawn) (library stock concentration (final ~1000-fold dilution): 10 mM),NF-kB SEAP reporter activity,[1]; agonist: LPS (TLR4) 0.1 ug/mL,1.2
same,NF-kB SEAP reporter activity,[1]; [4],1.01
same,NF-kB SEAP reporter activity,[1]; [5],0.777
same,NF-kB SEAP reporter activity,[1]; [6],1.08
C[C@H]1[C@@H](O)O[C@@H]2OC3(C)CC[C@H]4[C@H](C)CC[C@@H]1[C@@]24OO3,NF-kB SEAP reporter activity,[3]; [7],1.32
same,NF-kB SEAP reporter activity,[3]; [8],1.97
CC1CCC2C(C)C(OC(=O)CCC(=O)O)OC3OC4(C)CCC1C32OO4 (stereo not drawn) (library stock concentration (final ~1000-fold dilution): 10 mM),NF-kB SEAP reporter activity,[1]; agonist: LPS (TLR4) 0.1 ug/mL,5.12
same,NF-kB SEAP reporter activity,[1]; [4],1.67
same,NF-kB SEAP reporter activity,[1]; [5],1.02
same,NF-kB SEAP reporter activity,[1]; [6],1.44
CC1CCC2C(C)C(OC(=O)CCC(=O)O)OC3OC4(C)CCC1C32OO4 (stereo not drawn),NF-kB SEAP reporter activity,[3]; [7],1.84
same,NF-kB SEAP reporter activity,[3]; [8],2.5
C[C@H]1[C@@H](O)O[C@@H]2OC3(C)CC[C@H]4[C@H](C)CC[C@@H]1[C@@]24OO3 (library stock concentration (final ~1000-fold dilution): 10 mM),NF-kB SEAP reporter activity,[1]; agonist: LPS (TLR4) 0.1 ug/mL,3.41
same,NF-kB SEAP reporter activity,[1]; [4],1.13
same,NF-kB SEAP reporter activity,[1]; [5],1.1
same,NF-kB SEAP reporter activity,[1]; [6],0.848
Nc1nonc1/C(=N\O)Nc1ccc(F)c(Cl)c1 (library stock concentration (final ~1000-fold dilution): 10 mM),NF-kB SEAP reporter activity,[1]; agonist: LPS (TLR4) 0.1 ug/mL,1.01
same,NF-kB SEAP reporter activity,[1]; [4],0.882
same,NF-kB SEAP reporter activity,[1]; [5],0.938
same,NF-kB SEAP reporter activity,[1]; [6],0.585
Nc1nonc1/C(=N\O)Nc1ccc(F)c(Cl)c1,NF-kB SEAP reporter activity,[3]; [7],0.904
same,NF-kB SEAP reporter activity,[3]; [8],0.933
COc1ccc2cc1Oc1ccc(cc1)CC1c3c(cc4c(c3Oc3cc5c(cc3OC)CCN(C)C5C2)OCO4)CCN1C (stereo not drawn) (library stock concentration (final ~1000-fold dilution): 10 mM),NF-kB SEAP reporter activity,[2]; agonist: LPS (TLR4) 0.1 ug/mL,1.44
same,NF-kB SEAP reporter activity,[2]; [4],0.251
same,NF-kB SEAP reporter activity,[2]; [5],1.42
same,NF-kB SEAP reporter activity,[2]; [6],1.01
COc1ccc2cc1Oc1ccc(cc1)CC1c3c(cc4c(c3Oc3cc5c(cc3OC)CCN(C)C5C2)OCO4)CCN1C (stereo not drawn),NF-kB SEAP reporter activity,[3]; [9],1.58
same,NF-kB SEAP reporter activity,[3]; [10],2.32
CN1CCN(Cc2ccc(NC(=O)Nc3ccc(Oc4ccnc(N)n4)cc3)cc2C(F)(F)F)CC1 (library stock concentration (final ~1000-fold dilution): 10 mM),NF-kB SEAP reporter activity,[2]; agonist: LPS (TLR4) 0.1 ug/mL,0.293
same,NF-kB SEAP reporter activity,[2]; [4],0.197
same,NF-kB SEAP reporter activity,[2]; [5],0.0678
same,NF-kB SEAP reporter activity,[2]; [6],0.129
CN1CCN(Cc2ccc(NC(=O)Nc3ccc(Oc4ccnc(N)n4)cc3)cc2C(F)(F)F)CC1,NF-kB SEAP reporter activity,[3]; [9],0.146
same,NF-kB SEAP reporter activity,[3]; [10],0.248
OC1C=C2CCN3Cc4cc5c(cc4C(C1O)C23)OCO5 (stereo not drawn),NF-kB SEAP reporter activity,[3]; [9],2.07
same,NF-kB SEAP reporter activity,[3]; [10],1.61
OC1C=C2CCN3Cc4cc5c(cc4C(C1O)C23)OCO5 (stereo not drawn) (library stock concentration (final ~1000-fold dilution): 10 mM),NF-kB SEAP reporter activity,[2]; agonist: LPS (TLR4) 0.1 ug/mL,1.54
same,NF-kB SEAP reporter activity,[2]; [4],1.05
same,NF-kB SEAP reporter activity,[2]; [5],0.33
same,NF-kB SEAP reporter activity,[2]; [6],0.552
CNCCC(Oc1ccccc1C)c1ccccc1.Cl (stereo not drawn) (library stock concentration (final ~1000-fold dilution): 10 mM),NF-kB SEAP reporter activity,[1]; agonist: LPS (TLR4) 0.1 ug/mL,1.15
same,NF-kB SEAP reporter activity,[1]; [4],0.76
same,NF-kB SEAP reporter activity,[1]; [5],0.791
same,NF-kB SEAP reporter activity,[1]; [6],1.01
CNCCC(Oc1ccccc1C)c1ccccc1.Cl (stereo not drawn),NF-kB SEAP reporter activity,[3]; [7],1.52
same,NF-kB SEAP reporter activity,[3]; [8],1.15
NC(=O)C(=Cn1cnc(-c2cc(C(F)(F)F)cc(C(F)(F)F)c2)n1)c1cncnc1 (library stock concentration (final ~1000-fold dilution): 10 mM),NF-kB SEAP reporter activity,[1]; agonist: LPS (TLR4) 0.1 ug/mL,0.331
same,NF-kB SEAP reporter activity,[1]; [4],0.334
same,NF-kB SEAP reporter activity,[1]; [5],0.13
same,NF-kB SEAP reporter activity,[1]; [6],0.148
NC(=O)C(=Cn1cnc(-c2cc(C(F)(F)F)cc(C(F)(F)F)c2)n1)c1cncnc1,NF-kB SEAP reporter activity,[3]; [7],0.765
same,NF-kB SEAP reporter activity,[3]; [8],0.772
COc1cc2ncnc(Nc3ccc(Oc4ccccc4)cc3C)c2cc1OC.Cl,NF-kB SEAP reporter activity,[3]; [7],1.37
same,NF-kB SEAP reporter activity,[3]; [8],0.792
COc1cc2ncnc(Nc3ccc(Oc4ccccc4)cc3C)c2cc1OC.Cl (library stock concentration (final ~1000-fold dilution): 10 mM),NF-kB SEAP reporter activity,[1]; agonist: LPS (TLR4) 0.1 ug/mL,1.05
same,NF-kB SEAP reporter activity,[1]; [4],0.422
same,NF-kB SEAP reporter activity,[1]; [5],0.297
same,NF-kB SEAP reporter activity,[1]; [6],0.42
CN(C)CC1CCn2cc(c3ccccc32)C2=C(C(=O)NC2=O)c2cn(c3ccccc23)CCO1.Cl (stereo not drawn),NF-kB SEAP reporter activity,[3]; [9],1.68
same,NF-kB SEAP reporter activity,[3]; [10],2.13
CN(C)CC1CCn2cc(c3ccccc32)C2=C(C(=O)NC2=O)c2cn(c3ccccc23)CCO1.Cl (stereo not drawn) (library stock concentration (final ~1000-fold dilution): 10 mM),NF-kB SEAP reporter activity,[2]; agonist: LPS (TLR4) 0.1 ug/mL,3.03
same,NF-kB SEAP reporter activity,[2]; [4],0.276
same,NF-kB SEAP reporter activity,[2]; [5],1.55
same,NF-kB SEAP reporter activity,[2]; [6],1.77
